Most compounds without a hit are left out; they make up all but 6.6% or so of the library.
KB-3-1 tox = KB-3-1 parental cell cytotoxicity | KB-3-1 viability, CellTiter-Glo ATP luminescence, 72 h | actives 1.4% (n = 400,000) | Potency, µM (titrated, usually from 46.1 µM), most hits filed as cytotoxic | AID 1347075; further: on the % scale 0 is the no-effect control and ±100 the full control effect; nearly all actives have a fitted effect of over 60% in size
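Cytotoxicity in the drug-sensitive parental line KB-3-1 was scored as loss of CellTiter-Glo luminescence following 72 h incubation with compound. Values come from curve fitting of normalized concentration-response data.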
HT1080 IDH1KD tx = HT-1080 IDH1 knockdown cell toxicity (counter line) | HT-1080 IDH1 knockdown viability, ATP luminescence, 48 h | Potency, µM (highest dose often 46.1 µM), for the others: at the top dose activity, negative = toxicity, most hits filed as cytotoxic | actives 2% (n = 360,000);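 further: 0% = DMSO wells and -100% = cell-free medium wells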
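After a 2 h attachment period, IDH1KD HT-1080 cells took pin-transferred compound for 48 h at 37 °C; ATP-based luminescence after 10 min room-temperature reagent incubation reported viability.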
TGFb inhibitor = TGF-b pathway inhibition; HepG2 CAGA-GFP TGF-b/SMAD3 reporter, GFP fluorescence, 18 h; TGF-beta stimulated, 500 pg/mL final; Potency, µM (doses to about 46.1 µM), for inactives: at the top dose activity, negative = inhibition, most hits filed as inhibitors; actives 1.2% (n = 410,000); further: on the % scale 0 is the no-effect control and ±100 the full control effect; nearly all actives have a fitted effect of over 65% in size
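Cell-based qHTS in HEPG2 carrying a CAGA-GFP Smad reporter; compounds added before 500 pg/mL final TGF-beta, 18 h incubation at 37 degrees C, GFP fluorescence quantified per cell by imaging cytometry.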
HepG2 viability = HepG2 cytotoxicity, counter-screen for TGF-b inhibitors | Potency, µM (doses to about 46.1 µM), for the others: top-dose activity change, negative = cytotoxicity, most hits filed as cytotoxic | AID 588856 | actives 0.76% (n = 410,000) | HepG2 CAGA-GFP viability, ATP luminescence, 18 h
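HepG2 CAGA-GFP cells (1000/well, DMEM with 1% FBS) received compound, then TGF-beta at 500 pg/mL final, and were incubated 18 hours at 37 degrees C. Viability was read by CellTiter-Glo luminescence. Media-only wells were set as complete cell-killing and DMSO as no toxicity.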
KB-V1 cytotox = kills drug-selected multidrug resistant KB-V1 cells; actives 3.4% (n = 400,000); KB-V1 MDR cells viability, CellTiter-Glo, 72 h; Potency, µM (titrated, usually from 46.1 µM), most hits filed as cytotoxic; AID 1347076; further: on the % scale 0 is the no-effect control and ±100 the full control effect; nearly all actives have a fitted effect of over 60% in size
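KB-V1 MDR subline cells in DMEM (phenol-red free, 10% FBS) exposed to compounds in qHTS concentration series for 72 h at 37 degrees C. Viability read by CellTiter-Glo luminescence; concentration-effect curves fitted after normalization and correction.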
HT1080NT lethal = kills 2HG-producing HT-1080-NT fibrosarcoma cells; HT-1080-NT fibrosarcoma viability, CellTiter-Glo ATP luminescence, 48 h; Potency, µM (doses to about 46.1 µM), for inactives: at the top dose activity, negative = less viability, usual class: cytotoxic; actives 1.6% (n = 360,000); AID 686970;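 further: NT is the 2HG producing partner of a matched IDH1 knockdown line; 0% = DMSO-treated cells and -100% = media-only wells without cells; nearly all actives have a fitted effect of over 55% in size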
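Viability of the 2HG-overproducing fibrosarcoma line after 48 hours of compound exposure at 37 degrees C was determined by luminescence with CellTiter-Glo, and concentration-effect curves were then fitted and categorized.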
* marks the source's active call; other numbers are inactive results; i = inactive; ? = inconclusive; · = no result given; [ ] = dose if it differs, or a comment. The call rests on the fitted dose curve; in most records, active means well fitted curve in the direction sought with a large enough effect; inconclusive means small, poorly fitted or top-dose-only effect, or another doubt; inactive means no such curve, though single readings can be large; an effect the other way counts as inactive or inconclusive. Potency means the concentration at half of the fitted maximal effect.

SMILES	KB-3-1 tox	HT1080 IDH1KD tx	TGFb inhibitor	HepG2 viability	KB-V1 cytotox	HT1080NT lethal
CCOC(=O)C1(CCc2ccccc2)CCN(Cc2c(O)cccc2OC)CC1	?	33µM*	?	-52%	?	?
COc1ccc(/C=C2\CCc3ccccc3C2=O)cc1Cn1nc(C)cc1C	?	?	?	-67%	18µM*	?
COC(=O)c1ccc(NC(=O)CC2Nc3cc(C)c(C)cc3NC2=O)cc1 (configuration not stated)	·	·	?	-98%	·	·
CC(C)(C)NCCC(O)c1cc(C(F)(F)F)nc2c(C(F)(F)F)cccc12 (configuration not stated)	?	?	?	-104%	21µM*	-27%
CC(NC(=O)C1CCN(Cc2ccc(Oc3ccccc3)cc2)CC1)c1cccc2ccccc12 (configuration not stated)	i	10µM*	?	-56%	i	?
CCc1cccc(NC(=O)Cn2c(C(=O)OC)cc3sc(Cl)cc32)c1	i	·	0%	1%	i	·
COc1cc(OC)c(NC(=O)C2=C(C)C(=O)OC23CCCCCC3)cc1Cl	i	·	?	-2%	i	·
Cc1cc(C)c(O)c(-c2cc(C(=O)Nc3ccc(S(=O)(=O)N4CCOCC4)cc3)[nH]n2)c1	?	?	?	-60%	?	21µM*
Cc1cccc2cc(C#N)c(NCCNC(=O)COc3ccccc3)nc12	?	-4%	-8%	-29%	i	-3%
COc1ccccc1NC(=O)/C(=C/c1cccc([N+](=O)[O-])c1)c1ccccc1	i	10%	-29%	3%	5.8µM*	0%
CNc1oc(-c2ccccc2Cl)nc1C#N	?	9%	2%	3%	21µM*	7%
CNC(=O)CN(C1CCCCC1)S(=O)(=O)c1ccc(F)cc1	i	12%	-29%	0%	i	9%
CCN(CC)CCCNC(=O)c1cc2c(-c3ccc(Cl)cc3)nn(C)c2s1	?	23µM*	?	-93%	?	21µM*
CCCN(CCC)C(=O)C1CCCN(c2ncnc3onc(-c4ccc(F)cc4)c23)C1 (configuration not stated)	i	·	1%	5%	i	·
CCCCCCc1ccc(OC(=O)c2ccncc2)cc1	i	2%	-10%	-19%	i	0%
COc1ccc(NC(=O)Cn2ncc(Cl)c(Cl)c2=O)cc1S(=O)(=O)N1CCOCC1	i	21µM*	?	5%	i	-21%
CC1SC(=S)N(c2ccc(N(C)C)cc2)C1=O (configuration not stated)	i	?	16µM*	-75%	i	-1%
CCc1cccc(NC(=O)c2ccc(CNS(=O)(=O)c3ccc4c(c3)C(C)(C)C(=O)N4C)cc2)c1	·	·	?	-35%	·	·
COC(=O)c1onc(-c2ccccc2)c1C(=O)OC	i	12%	8%	1%	i	6%
COc1nc(Nc2ccccc2)nc(OC)n1	?	-2%	0%	-49%	8.2µM*	0%
Cc1ccc(NC(=O)CN2c3cccc4cccc(c34)S2(=O)=O)cc1S(=O)(=O)N1CCOCC1	?	-10%	?	-11%	3.7µM*	-4%
O=C(C=Cc1ccccn1)c1ccccc1	?	10µM*	6.3µM*	10µM*	i	?
COc1cccc(CNC(=O)c2ccc(-c3nc(COc4ccccc4)c(C)o3)cc2)c1	i	·	-3%	0%	i	·
COc1ccc(NC(=O)CSc2nc(-c3ccc(OC)c(OC)c3)[nH]c2-c2ccc(C)cc2)cc1	i	·	?	-37%	i	·
Cc1cc(C)c(C(=O)COC(=O)c2cc([N+](=O)[O-])ccc2N2CCOCC2)cc1C	i	7%	13%	10%	18µM*	9%
SMILES	KB-3-1 tox	HT1080 IDH1KD tx	TGFb inhibitor	HepG2 viability	KB-V1 cytotox	HT1080NT lethal
[O-][N+](=NC1C=Cc2ccccc21)C1C=Cc2ccccc21 (configuration not stated)	?	·	-3%	-8%	i	·
Cc1nc2ccc(NC(=O)c3cccs3)cc2c(=O)n1Cc1ccc(Cl)cc1	?	?	?	-30%	?	6.3µM*
O/N=C/c1ccc(OCc2ccccc2F)c(Cl)c1	?	-5%	-5%	3%	16µM*	1%
Cc1ccccc1Nc1c(-c2ccc(Cl)s2)nc2cccc(C)n12	i	·	-1%	-18%	i	·
Cc1nc(SCC(=O)N2c3ccccc3NC(=O)CC2C)c2c(C)c(C)sc2n1 (configuration not stated)	i	-17%	-21%	-15%	i	-12%
CC(C)NC(=O)c1ccc2c(c1)nc1n2CCCCC1	·	·	0%	-17%	·	·
Cc1cc(SCC(=O)Nc2cccc(S(=O)(=O)NC3=NCCCCC3)c2)c(C)cc1Br	i	13µM*	?	-21%	i	?
C/C(=N/Nc1nc(-c2ccccc2F)nc2ccccc12)c1ccccc1O	?	0%	13µM*	-102%	i	?
CCCSC1=N/C(=C/c2ccsc2)C(=O)N1c1ccccc1	i	0%	0%	-2%	i	2%
CCCCCn1c(=N)c(S(=O)(=O)c2ccc(Cl)cc2)cc2c(=O)n3cccc(C)c3nc21	?	13%	14%	0%	8.2µM*	1%
CCN(c1ccccc1)S(=O)(=O)c1ccc(Cl)c(NC(=O)CSc2ncn[nH]2)c1	i	3%	-18%	-8%	23µM*	-2%
